# Only some compounds are listed: those with a hit (about 2.4% of all), similar ones and a draw of the others.
# Pol beta inh = blocks human DNA polymerase beta activity; P06746; Pol beta primer extension/strand displacement, fluorescence kinetic; Potency, µM (doses to about 114 µM), for the others: at the top dose activity change, negative = inhibition, most hits filed as inhibitors; 1.3% of 340,000 active; AID 485314; also: % is scaled to controls: 0 for no effect and ±100 for the full control effect
#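 Values derive from four-parameter Hill fits of normalized kinetic data: reads at 0 and 10 min following addition of 50 nM substrate to 10 nM Pol beta preincubated 15 min with compound.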
# POLH inh = inhibitors of human DNA polymerase eta; Potency, µM (doses to about 114 µM), inactives show at the top dose activity change, negative = inhibition, hits mostly inhibitors; recombinant Pol eta, fluorescent DNA replication assay; AID 588591; 1.2% of 390,000 active; also: % is scaled to controls: 0 for no effect and ±100 for the full control effect
#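 Fluorescent replication assay: 50 nM final substrate added after a 15 min room-temperature compound preincubation with 10 nM enzyme. Signal taken at 0 min and again at 10 min.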
# POLI inh = inhibitors of human DNA polymerase iota | Pol iota fluorescent replication assay, 10 min | 1% of 390,000 active | AID 588590 | Potency, µM (titrated, usually from 115 µM), for inactives: at the highest dose activity, negative = inhibition, usual class: inhibitors
#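 Pol iota at 10 nM preincubated 15 min with compounds at room temperature; reaction started with fluorescent substrate, 50 nM final. Fluorescence read kinetically at 0 and 10 min; buffer-only wells as negative control.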
# FEN1 inh = blocks human flap endonuclease 1 | P39748 | Recombinant FEN1 flap cleavage, fluorescence, 15 min | Potency, µM (series often up to 114 µM), inactives show at the top dose activity change, negative = inhibition, most hits filed as inhibitors | 0.35% of 390,000 active; also: % is scaled to controls: 0 for no effect and ±100 for the full control effect; nearly all actives have a fitted effect of over 65% in size
#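 FEN1 at 10 nM preincubated with compounds 15 min at room temperature, then flap DNA substrate added at 50 nM final. Signal read at 0 and 15 min; concentration-response fitted with four-parameter Hill equation.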
# POLK inh = blocks human DNA polymerase kappa activity. purified Pol kappa, fluorescent DNA synthesis assay, 10 min. Potency, µM (highest dose often 107 µM), without a hit: at the highest dose activity, negative = inhibition, hits mostly inhibitors. 0.53% of 400,000 active. AID 588579; also: % is scaled to controls: 0 for no effect and ±100 for the full control effect
# Target sequence (Q9UBT6 whole entry, looked up): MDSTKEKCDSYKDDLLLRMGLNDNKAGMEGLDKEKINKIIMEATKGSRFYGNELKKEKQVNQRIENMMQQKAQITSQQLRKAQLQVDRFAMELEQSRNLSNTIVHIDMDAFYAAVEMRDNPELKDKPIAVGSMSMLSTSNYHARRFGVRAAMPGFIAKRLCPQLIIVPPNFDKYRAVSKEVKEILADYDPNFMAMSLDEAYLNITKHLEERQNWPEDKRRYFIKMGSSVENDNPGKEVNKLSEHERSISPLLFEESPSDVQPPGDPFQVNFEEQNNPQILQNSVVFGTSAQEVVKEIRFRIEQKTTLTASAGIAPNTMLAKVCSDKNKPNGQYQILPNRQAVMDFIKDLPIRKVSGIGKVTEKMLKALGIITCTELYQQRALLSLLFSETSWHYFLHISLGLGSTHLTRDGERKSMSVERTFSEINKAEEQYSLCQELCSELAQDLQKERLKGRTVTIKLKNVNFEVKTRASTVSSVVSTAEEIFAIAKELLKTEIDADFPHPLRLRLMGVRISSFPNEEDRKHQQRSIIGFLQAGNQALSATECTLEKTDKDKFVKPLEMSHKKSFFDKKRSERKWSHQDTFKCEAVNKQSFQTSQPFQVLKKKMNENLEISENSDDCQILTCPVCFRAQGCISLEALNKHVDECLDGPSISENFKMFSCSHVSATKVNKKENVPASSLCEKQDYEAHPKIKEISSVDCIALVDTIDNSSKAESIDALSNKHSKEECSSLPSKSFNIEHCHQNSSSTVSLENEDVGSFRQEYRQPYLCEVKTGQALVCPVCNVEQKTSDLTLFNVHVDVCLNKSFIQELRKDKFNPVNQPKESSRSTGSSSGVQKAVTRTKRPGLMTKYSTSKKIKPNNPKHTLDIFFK
#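 Pol kappa 10 nM + cpd, 15 min RT; start w/ substrate 50 nM final; fluorescence kinetic read, 0 and 10 min. Neg ctrl: buffer, no enzyme.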
# WRN helicase inh = WRN helicase (human) inhibition | 0.46% of 360,000 active | Q14191 | Potency, µM (top dose mostly 114 µM), inactives show top-dose activity change, negative = inhibition, most hits filed as inhibitors | WRN helicase unwinding, fluorescent forked duplex, kinetic | AID 651768; also: % is scaled to controls: 0 for no effect and ±100 for the full control effect; nearly all actives have a fitted effect of over 55% in size
#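 Kinetic red-fluorescence monitoring (525/598 nm) tracks WRN helicase activity after 100 nM fluorophore-quencher forked duplex and 2 mM ATP are added to 20 nM enzyme pretreated 15 min at room temperature with compound.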
# An asterisk follows results filed as active; ? = inconclusive; . = no result given; [ ] = dose if it differs, or a comment. Calls follow the shape of the dose curve; as a rule, active = well fitted curve in the direction sought with a large enough effect; inconclusive = small, poorly fitted or top-dose-only effect, or another doubt; inactive = no such curve, though single readings can be large; an effect the other way counts as inactive or inconclusive. Potency is read from the fitted curve at half-maximal effect.
SMILES,Pol beta inh,POLH inh,POLI inh,FEN1 inh,POLK inh,WRN helicase inh
N#Cc1cccc2c1-c1ccccc1/C2=N/NC(N)=S,1%,?,20µM*,-8%,-10%,-16%
Brc1ccc(C=C2C=c3ccccc3=C2)cc1,.,.,40%,-33%,-34%,.
O=C(N/N=C/C(Br)=C\c1ccccc1)c1ccc2nc[nH]c2c1,13µM*,?,?,3%,-16%,-27%
C=CS(=O)(=O)c1ccc(Oc2ccc(S(=O)(=O)C=C)cc2)cc1,16%,?,10µM*,-11%,-3%,?
Cc1ccc(N2C(=O)[C@@H]3[C@H](C2=O)C2c4ccccc4C=CN2[C@@H]3C(=O)c2ccco2)cc1 (some centres not stated),6%,?,?,-6%,-23%,-23%
COc1ccccc1N(/N=C1\Sc2ccccc2C1=O)C(C)=O,2%,89µM*,?,-18%,2%,-8%[11.6 µM]
COc1ccc(N(CC(C)C)S(=O)(=O)c2nnc(NC(=O)c3ccco3)s2)cc1,0%,79µM*,?,-3%,-18%,6%[11.6 µM]
CCn1c(Cl)c(C=O)s/c1=N\S(=O)(=O)c1ccccc1,?,-13%,?,-18%,-14%,40µM*
O=C(CSc1nc2ccccc2o1)NC(=O)NCc1ccco1,-4%,?,-9%,-15%,-17%,-14%
CC(C)c1ccc(NS(=O)(=O)c2ccc3[nH]cc(C(=O)NCCc4ccccc4)c(=O)c3c2)cc1,?,-8%,-13%,-3%,6%,.
CCOc1cc2c(C#N)c(N3CCCC3)nc(N)c2c(N)n1,.,-4%,21%,6%,-7%,8%
CCOC(=O)C1=C(COC(=O)COc2ccccc2OCC)NC(=O)NC1C (configuration not stated),.,-5%,3%,5%,2%,-16%
Cc1ccc(OCC(=O)N/N=C\c2ccc(C)o2)c(C)c1,52%,-20%,71%,9%,-2%,-21%
Cc1ccc(C(=O)OCC(=O)NC(C)c2ccccc2)s1 (configuration not stated),.,-7%,18%,1%,-10%,4%
COc1cccc(CNC(=O)c2cc(S(=O)(=O)N3CCCCC3)cn2C)c1,-23%,-10%,-22%,-5%,-1%[60.1 µM],.
O=C1/C(=C\c2ccc(Br)o2)SC(=Nc2ccccc2)N1c1ccccc1,0.4µM*,-28%,?,4%,?,-32%
Cc1nn(-c2ccccc2)c2nc(C3CC3)cc(C(=O)Nc3cccc(F)c3)c12,1%,-23%,-17%,3%,1%,.
CN(C)c1ccc(C=c2c3ccccc3n3c2cc(-c2ccccc2)[n+]3C)cc1,.,?,?,8.9µM*,-25%,?
CCc1cccc(NC(=O)CN(C)S(=O)(=O)c2ccc3c(c2)n(C)c(=O)c(=O)n3C)c1,-2%,-16%,25%,9%,-7%,.
Cc1ccc(/C=C2\SC(=S)N(NS(=O)(=O)c3ccc(C)cc3)C2=O)cc1,79µM*,?,7%,-10%,-7%,-9%[11.6 µM]
Cc1ccc(S(=O)(=O)NCCCCCC(=O)NC(C)(C)CO)cc1,8%,-1%,12%,-2%,-2%,-3%
Nc1c(SCCC(=O)O)ccc2c1C(=O)c1ccccc1C2=O,?,-29%,?,?,2%,?
CC1CCN(S(=O)(=O)c2ccc3c(c2)N(CC(=O)NC(C)C)C(=O)CS3)CC1,3%,-7%,27%,0%,-6%,.

# Assay outcomes from PubChem BioAssay.
